Most compounds without a hit are left out; they make up all but 11% or so of the library.
FLuc inh-1 = inhibitors of firefly (Photinus pyralis) luciferase. purified P. pyralis luciferase, luminescence, biochemical. Potency, µM (series often up to 115 µM), actives largely listed as inhibitors. hit rate 2.5% among 76,000. AID 1347043; further: on the % scale 0 is the no-effect control and ±100 the full control effect; nearly all actives have a fitted effect of over 65% in size
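Inhibitors were tested against purified firefly luciferase in a biochemical, low-substrate format (both substrates at 10uM) and luminescence measured with a CCD imager.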
NPR1 antag = blocks ANP-stimulated signaling of human Npr1 receptor; Potency, µM (doses to about 46.3 µM), for inactives: at the top dose activity change, negative = inhibition, usual class: inhibitors; AID 1347048; hit rate 1.6% among 76,000; HEK293 hNpr1 GloSensor cGMP, ANP-stimulated luminescence; calls by dose curve; further: on the % scale 0 is the no-effect control and ±100 the full control effect; nearly all actives have a fitted effect of over 60% in size
Target sequence (P16066 whole entry, looked up): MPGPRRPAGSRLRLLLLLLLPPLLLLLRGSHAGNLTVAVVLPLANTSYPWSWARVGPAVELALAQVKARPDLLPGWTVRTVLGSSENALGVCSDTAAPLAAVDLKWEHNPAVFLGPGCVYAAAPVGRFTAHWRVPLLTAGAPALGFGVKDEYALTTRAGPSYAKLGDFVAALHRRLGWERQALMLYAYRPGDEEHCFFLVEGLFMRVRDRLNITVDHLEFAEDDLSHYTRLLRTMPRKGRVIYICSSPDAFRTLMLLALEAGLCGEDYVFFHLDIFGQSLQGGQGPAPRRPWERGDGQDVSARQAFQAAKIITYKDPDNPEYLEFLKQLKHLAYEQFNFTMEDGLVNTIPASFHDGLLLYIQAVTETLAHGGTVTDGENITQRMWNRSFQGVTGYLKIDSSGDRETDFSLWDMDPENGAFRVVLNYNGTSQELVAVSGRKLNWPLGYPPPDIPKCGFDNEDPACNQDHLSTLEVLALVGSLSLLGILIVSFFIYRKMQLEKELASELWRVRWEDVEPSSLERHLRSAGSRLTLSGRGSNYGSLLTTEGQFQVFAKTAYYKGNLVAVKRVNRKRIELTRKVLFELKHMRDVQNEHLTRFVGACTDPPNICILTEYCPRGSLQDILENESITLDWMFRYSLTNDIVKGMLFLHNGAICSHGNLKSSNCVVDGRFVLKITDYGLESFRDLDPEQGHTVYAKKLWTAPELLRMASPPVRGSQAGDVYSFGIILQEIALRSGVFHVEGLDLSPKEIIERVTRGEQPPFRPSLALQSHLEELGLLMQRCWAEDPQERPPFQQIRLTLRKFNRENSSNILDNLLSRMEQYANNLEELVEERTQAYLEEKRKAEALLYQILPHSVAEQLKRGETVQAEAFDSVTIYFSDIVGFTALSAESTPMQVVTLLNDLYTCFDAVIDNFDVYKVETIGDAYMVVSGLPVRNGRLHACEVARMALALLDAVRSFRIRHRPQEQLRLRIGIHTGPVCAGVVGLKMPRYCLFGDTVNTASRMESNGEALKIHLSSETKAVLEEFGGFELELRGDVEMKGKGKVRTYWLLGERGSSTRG
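HEK293 cells stably expressing human Npr1 and cGMP GloSensor pGS-40F, loaded 2 h with 2% GloSensor reagent, given compound 30 min at room temperature. Luminescence read before and 20 min after 0.1 nM hNppA.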
3T3 cytotox = NIH 3T3 cell cytotoxicity; NIH 3T3 viability, CellTiter-Glo ATP luminescence, 48-72 h; Potency, µM (doses to about 96.7 µM), for inactives: at the top dose activity change, negative = cytotoxicity, usual class: inhibitors; hit rate 4.3% among 94,000; AID 1345082; further: on the % scale 0 is the no-effect control and ±100 the full control effect; nearly all actives have a fitted effect of over 55% in size
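Mouse fibroblast NIH 3T3 cells, 400 per well, received compound via pintool and were incubated for 48 or 72 hr prior to CellTiter-Glo ATP luminescence measurement.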
HEK cytotox = HEK 293 cell cytotoxicity; hit rate 6.6% among 94,000; Potency, µM (top dose mostly 115 µM), without a hit: top-dose activity change, negative = cytotoxicity, most hits filed as inhibitors; HEK 293 viability, ATP luminescence (CellTiter-Glo), 48-72 h; further: on the % scale 0 is the no-effect control and ±100 the full control effect; nearly all actives have a fitted effect of over 60% in size
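Cells seeded first (HEK 293, 250 cells/well), then compound added by pintool. Incubation ran 48 or 72 hr at 37 degree Celsius. CellTiter-Glo was added and luminescence imaged after 10 min at room temperature.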
FLuc SDR -ATP = stabilizes firefly luciferase without ATP. Purified FLuc-C-HiBiT, Nano-Glo HiBiT luminescence, no ATP. hit rate 7.8% among 1,300. AID 1963318. Potency, µM (top dose mostly 32.7 µM), without a hit: at the highest dose activation (signal gain), most hits filed as activators. shares compounds with FLuc inh-1; further: nearly all actives have a fitted effect of over 55% in size
FLuc SDR ATP = binders stabilizing firefly luciferase, plus ATP. purified FLuc-C-HiBiT + ATP, HiBiT complementation luminescence. shares compounds with FLuc inh-1. hit rate 8.7% among 1,300. Potency, µM (titrated, usually from 32.7 µM), for inactives: at the highest dose activation (gain of signal), hits mostly activators;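 further: signal reports ligand binding via conformational change of the enzyme rather than luciferase catalysis; % of control where 0% means no effect; nearly all actives have a fitted effect of over 55% in size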
FLuc inh-2 = inhibitors of firefly luciferase enzymatic activity; purified FLuc-C-HiBiT enzyme, luciferin luminescence; Potency, µM (doses to about 32.7 µM), for inactives: top-dose activity change, negative = inhibition, most hits filed as inhibitors; shares compounds with FLuc inh-1; hit rate 42% among 1,300; further: on the % scale 0 is the no-effect control and ±100 the full control effect; nearly all actives have a fitted effect of over 70% in size
Starred values were filed as active, the others as inactive; i = inactive; ? = inconclusive; / = not tested or not shown; [ ] = dose if it differs, or a comment. Unless noted, the call rests on the fitted dose curve; in most records, active means well fitted curve in the direction sought with a large enough effect; inconclusive means small, poorly fitted or top-dose-only effect, or another doubt; inactive means no such curve, though single readings can be large; an effect the other way counts as inactive or inconclusive. Potency means the concentration at half of the fitted maximal effect.

SMILES	FLuc inh-1	NPR1 antag	3T3 cytotox	HEK cytotox	FLuc SDR -ATP	FLuc SDR ATP	FLuc inh-2
CN1CCN(c2ccc(-c3cc4c(ccn4C)c(C(=O)NCC4CCC(=O)N4)n3)cc2)CC1 (stereo not drawn)	10µM*	1%	28µM*	40µM*	18%	12%	?
O=C(NCC1CC1)C1(F)CCN(S(=O)(=O)c2cccs2)CC1	/	/	-16%	5%	/	/	/
COc1ccc(-c2cn3nc(SCC(=O)Nc4ccccc4F)ccc3n2)cc1	/	/	/	/	?	17%	?
O=c1c2cc(-c3cccs3)nn2ccn1CC(O)c1ccc(F)cc1 (stereo not drawn)	i	-23%	-2%	-10%	/	/	/
O=C(Nc1ccccc1-c1nc2ccccc2s1)c1cc(Cl)cc(Cl)c1	/	/	/	/	10%	9%	2%
CCCCc1ccc(NC(=O)c2ccc3c(c2)N(S(C)(=O)=O)CC3)cc1	i	-20%	5%	-33%	/	/	/
O=C(NCc1ccccc1Cl)c1cn2cc(-c3ccccc3)sc2n1	/	/	-14%	-1%	/	/	/
O=C(C1CCN([S+](=O)([O-])c2cccs2)CC1)N1CCC(N2CCCC2=O)CC1	/	/	-17%	4%	/	/	/
CCOc1ccccc1C(=O)Nc1nc2c(s1)CC(C)CC2 (stereo not drawn)	/	/	/	/	14%	8%	4.4µM*
COc1ccc(NC(=O)N2CCc3c(C(=O)NCc4ccncc4)cccc32)cc1	1.3µM*	11µM*	?	?	12µM*	0.88µM*	0.62µM*
CCN1CCN(Cc2cc(C)cc(CN(C)Cc3ccccn3)c2C)CC1	i	-1%	-30%	-8%	/	/	/
Cc1nnc2ccc(N3CCN(C(=O)NC4CCCC4)CC3)nn12	/	/	-23%	-16%	/	/	/
COc1ccc(OCC2CN(CC3CC3)[S+](=O)([O-])c3cnccc3O2)cc1 (stereo not drawn)	/	/	-20%[46.1 µM]	?	/	/	/
O=C(O)c1cccc(-c2noc(-c3cccc([N+](=O)[O-])c3)n2)c1	/	/	/	/	11µM*	0.0079µM*	0.007µM*
COc1ccc(NC(=O)N2CCc3c(C(=O)Nc4ccc5c(c4)OCO5)cccc32)cc1	2.8µM*	13µM*	-21%	?	15%	1.2µM*	0.88µM*
COc1ccc(/C=C/c2ccc3c(c2)C(=O)N2CC[C@H](NC(=O)COCC(=O)O)[C@H]2C(=O)N3)cc1	7.9µM*	-2%	?	?	?	?	9.9µM*
Cc1cccc(N2CCN(C(=O)c3ccc4c(c3)C(O)CCCCCN4C)CC2)c1 (stereo not drawn)	i	-13%	?	?	/	/	/
COCC1CN(S(=O)(=O)c2ccc3c(c2)OCCO3)CC12CCNCC2 (stereo not drawn)	i	-2%	-11%	-24%	/	/	/
O=C1c2cnc(-c3ccc(Cl)cc3)nc2OCCN1CC1CC1	/	/	/	/	24%[49.3 µM]	?	4µM*
O=C(Cc1ccc(F)cc1)N1CCCC(C(=O)N2CCC(N3CCOC3=O)CC2)C1 (stereo not drawn)	/	/	-2%	1%	/	/	/
COc1ccc(-c2ccc3c(c2)C(=O)N2CC[C@H](NC(=O)c4cccc(F)c4)[C@H]2C(=O)N3)cc1	11µM*	-3%	?	?	17%	11%	?
Cc1ccc(C(=O)NCCn2ccn3nc(-c4ccc(C)c(C)c4)cc3c2=O)cc1	i	0%	-9%	-2%	/	/	/
CC1CCCCN1c1csc2ccc(F)cc2c1=O (stereo not drawn)	/	/	/	/	29%	19%	8.8µM*
COC1CCOC2(CCN(C(=O)CCCc3ccccc3)CC2)C1 (stereo not drawn)	6.3µM*	-10%	-5%	-19%	18%	?	?
CN(C)C(=O)c1cc(-c2ccc(F)cc2)c2nncn2n1	/	/	1%[138 µM]	3%[172 µM]	/	/	/
SMILES	FLuc inh-1	NPR1 antag	3T3 cytotox	HEK cytotox	FLuc SDR -ATP	FLuc SDR ATP	FLuc inh-2
CSc1ccc(-c2cccc(C(=O)NCC(=O)NCc3ccccc3F)c2)cc1	/	/	-27%	?	/	/	/
O=C(Cc1ccc(N(Cc2cccc(F)c2)C(=O)c2ccco2)cc1)NCc1ccccc1	i	-23%	?	?	/	/	/
CC1CCCN(c2ncnc3c2CN(c2ccccc2)C(=O)N(C)C3)C1 (stereo not drawn)	i	0%	-7%	i	/	/	/
COc1ccc(CCNC(=O)C2CCCN(c3nc4c(C)cc(C)cc4s3)C2)cc1OC (stereo not drawn)	/	/	/	/	17%	20%	?
COc1ccccc1CN1CCCC(c2[nH]ccc2C(N)=O)C1 (stereo not drawn)	i	-13%	-26%	-28%	/	/	/
CN(C)c1cccc(C(=O)NC2CCN(c3cc(-c4ccc(Cl)cc4)[nH]n3)CC2)c1	7.1µM*	?	32µM*	?	12%	9.9µM*	6.2µM*
OC[C@@H]1CN(c2ccc(-c3nc(-c4cccc(C(F)(F)F)c4)no3)cn2)C[C@H]1CO	i	-23%	-30%	?	/	/	/
c1ccc(-c2ccnc(NCCc3c[nH]c4ccccc34)n2)nc1	8.9µM*	-27%	?	?	16%	12%	?
O=C(NCC(F)(F)F)c1nc2sccn2c1-c1cccnc1	/	/	?	-10%[172 µM]	/	/	/
Clc1cccc(-c2nc3ccccc3s2)c1	/	/	/	/	19%	16%	8.8µM*
O=C(NCCn1cccc1-c1nc(-c2ccc3c(c2)OCO3)no1)c1ccc(Cl)cc1	14µM*	-22%	-26%	?	13%	12%	?
COc1cccc(CNC(=O)CNC(=O)c2ccc(-c3cnc4ccccc4c3)cc2)c1	/	/	-15%	?	/	/	/
CN1CCN(c2ccc(-c3cc4c(ccn4C)c(C(=O)NCCC(N)=O)n3)cc2)CC1	7.1µM*	-3%[70.6 µM]	79µM*	71µM*	26%[49.3 µM]	17%[49.3 µM]	14µM*
CCOC(=O)c1ccc(NC(=O)N2CCC3(CC2)SCC(=O)N3Cc2ccco2)cc1	i	-12%	?	?	/	/	/
CNC(=O)c1cc(C2CC2)nc2onc(C3CCCN3C(=O)c3cccnc3)c12 (stereo not drawn)	/	/	-12%	-10%	/	/	/
COc1ccc(-c2nc3ccccc3s2)cc1NC(=O)c1cccc(F)c1	/	/	/	/	9%	8%	-12%
CNC(=O)c1cc(C2CC2)nc2c1c(C1CCCN(C(=O)c3cccc(Cl)c3)C1)nn2C (stereo not drawn)	/	/	-22%	?	/	/	/
O=C(O)C1CCc2nc(N3CCN(C(=O)C4CCC4)CC3)sc2C1 (stereo not drawn)	6.3µM*	-1%	?	-1%	13%	?	8.8µM*
Cc1ccc(N2CCN(c3nc(C(=O)O)cs3)CC2)cc1	1.4µM*	-16%	-6%	-2%	13%	?	2µM*
O=C(CN1CCCCCC1)N1CC(Oc2ccc(-c3noc(-c4ccccc4)n3)cc2)C1	?	-12%	?	?	/	/	/
O=C(O)CCC(=O)N1CCC2(Cc3ccccc3N(C(=O)C3CCCC3)C2)C1 (stereo not drawn)	/	/	-5%	i	/	/	/
Cc1ccc(NC(=O)C2CCN(C(=O)c3ncn4c3COC(c3ccccc3)C4)CC2)cc1 (stereo not drawn)	2µM*	-23%	-9%	9%	12%	1.6µM*	1.8µM*

Screening results deposited in PubChem BioAssay by National Center for Advancing Translational Sciences (NCATS).
